The values that follow come from PubChem BioAssay (EPA / NIEHS).

Structures are written as SMILES. The source holds several records for some structures; these can differ, active in one and inactive in another. Activity calls are given as the source filed them. How the source made its calls: active means hit-call score of the fitted dose curve at least 0.9, where 1 is the maximum; inactive means score below 0.9.

Read-out in experiment [1]: Tissue Factor, F3 (gene 2152)
In words: BSK_CASM3C_TissueFactor: BioMAP Diversity Plus: CASM3C Assay for Tissue Factor Biomarker Activity (AID 2283052).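 Further: cell surface tissue factor protein level read by ELISA.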 The note with it: primary human coronary artery smooth muscle cells; actives raise or lower the signal.

Read-out in experiment [2]: Interferon-gamma inducible Protein 10 (IP10), CXCL10 (gene 3627)
In words: BSK_hDFCGF_IP10: BioMAP Diversity Plus: hDFCGF Assay for Interferon-gamma inducible Protein 10 (IP10) Biomarker Activity (AID 2283053). The conditions noted are these: primary human foreskin fibroblasts; actives raise or lower the signal. An outline of the steps:
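Cells: human dermal foreskin fibroblasts. Exposure: 24 h post-dosing. Detection: IP-10 ELISA, with values expressed against DMSO controls and fitted in both directions.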

Read-out in experiment [3]: Urokinase-type plasminogen activator receptor (uPAR), PLAUR (gene 5329)
In words: BSK_CASM3C_uPAR: BioMAP Diversity Plus: CASM3C Assay for Urokinase-type plasminogen activator receptor (uPAR) Biomarker Activity (AID 2283054).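 Further: cell-surface uPAR protein level quantified by ELISA.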 The conditions noted are these: primary human coronary artery smooth muscle cells; actives raise or lower the signal.

Read-out in experiment [4]: Vascular cell adhesion molecule 1 (VCAM1), VCAM1 (gene 7412)
In words: BSK_CASM3C_VCAM1: BioMAP Diversity Plus: CASM3C Assay for Vascular cell adhesion molecule 1 (VCAM1) Biomarker Activity (AID 2283055).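 Further: VCAM-1 protein level quantified by ELISA on the cells.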 The conditions noted are these: primary human coronary artery smooth muscle cells; actives raise or lower the signal.

Read-out in experiment [5]: Collagen III, COL3A1 (gene 1281)
In words: BSK_hDFCGF_CollagenIII: BioMAP Diversity Plus: hDFCGF Assay for Collagen III Biomarker Activity (AID 2283056). The conditions noted are these: primary human foreskin fibroblasts; actives raise or lower the signal. An outline of the steps:
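Response relative to DMSO, fitted in both directions, reflects ELISA-measured collagen III in human primary skin fibroblasts 24 h after compound addition.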

Read-out in experiment [6]: Epidermal growth factor receptor (EGFR), EGFR (gene 1956)
In words: BSK_hDFCGF_EGFR: BioMAP Diversity Plus: hDFCGF Assay for Epidermal growth factor receptor (EGFR) Biomarker Activity (AID 2283057). The conditions noted are these: primary human foreskin fibroblasts; actives raise or lower the signal. An outline of the steps: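 Dosing human primary skin fibroblasts, then measuring surface EGFR by ELISA at 24 h, gives the endpoint; gains and losses relative to DMSO were fitted in both directions.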

Read-out in experiment [7]: Interleukin-8 (IL8), CXCL8 (gene 3576)
In words: BSK_hDFCGF_IL8: BioMAP Diversity Plus: hDFCGF Assay for Interleukin-8 (IL8) Biomarker Activity (AID 2283058). The conditions noted are these: primary human foreskin fibroblasts; actives raise or lower the signal. An outline of the steps:
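Fibroblast monolayers (human foreskin, hDFCGF) received test chemical for 24 h before ELISA detection of IL-8; either increases or decreases relative to DMSO count as activity.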

Experiment [8] is described as follows: BSK_hDFCGF_Proliferation: Cell Proliferation Assessment in the BioMAP Diversity Plus: hDFCGF Assay (AID 2283059).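 Further: curves fitted for both rise and fall of signal versus DMSO baseline.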 The note with it: primary human foreskin fibroblasts. In short, it runs like this: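 Sub-confluent human foreskin fibroblast cultures receive test chemical […]. Relative cell number is quantified by sulforhodamine B staining (0.1%, after 10% TCA fixation) at 560 nm, with bidirectional fitting referenced to DMSO.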

Read-out in experiment [9]: Macrophage colony-stimulating factor (MCSF), CSF1 (gene 1435)
In words: BSK_hDFCGF_MCSF: BioMAP Diversity Plus: hDFCGF Assay for Macrophage colony-stimulating factor (MCSF) Biomarker Activity (AID 2283060). The note with it: primary human foreskin fibroblasts; actives raise or lower the signal. An outline of the steps: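 fibroblasts (human foreskin, primary), 24 h post-dose; M-CSF by ELISA; bidirectional fit, DMSO = baseline.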

Experiment [10] in a line: BSK_hDFCGF_SRB: Viability Assessment in the BioMAP Diversity Plus: hDFCGF Assay (AID 2283061).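 Further: cells exposed to compound for 24 h before the read.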 The conditions noted are these: primary human foreskin fibroblasts. An outline of the steps:
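SRB-based viability read on primary human skin fibroblasts at 24 h: TCA fixation, 0.1% dye, 560 nm. Gain or loss of signal is fitted against the DMSO negative control.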

Read-out in experiment [11]: TIMP metallopeptidase inhibitor 1 (TIMP1), TIMP1 (gene 7076)
In words: BSK_hDFCGF_TIMP1: BioMAP Diversity Plus: hDFCGF Assay for TIMP metallopeptidase inhibitor 1 (TIMP1) Biomarker Activity (AID 2283062). The note with it: primary human foreskin fibroblasts; actives raise or lower the signal. An outline of the steps: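 Bidirectional curve fitting against DMSO baseline yielded this endpoint, based on ELISA detection of TIMP-1 in primary human foreskin fibroblasts exposed to compound for 24 h.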

Read-out in experiment [12]: Monokine induced gamma interferon (MIG), CXCL9 (gene 4283)
In words: BSK_hDFCGF_MIG: BioMAP Diversity Plus: hDFCGF Assay for Monokine induced gamma interferon (MIG) Biomarker Activity (AID 2283063). The conditions noted are these: primary human foreskin fibroblasts; actives raise or lower the signal. An outline of the steps:
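Endpoint derived by bidirectional fitting relative to DMSO; MIG quantified via ELISA in primary human foreskin fibroblasts harvested 24 h after dosing.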

Read-out in experiment [13]: Matrix Metallopeptidase 1 (MMP1), MMP1 (gene 4312)
In words: BSK_hDFCGF_MMP1: BioMAP Diversity Plus: hDFCGF Assay for Matrix Metallopeptidase 1 (MMP1) Biomarker Activity (AID 2283064). The conditions noted are these: primary human foreskin fibroblasts; actives raise or lower the signal. An outline of the steps: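 ELISA read-out of MMP1 from human foreskin fibroblasts (primary skin cells), 24 h post-dose. Gain or loss of signal was fitted bidirectionally versus DMSO negative control; cytotoxicity was checked by SRB in parallel cultures.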

Read-out in experiment [14]: Vascular cell adhesion molecule 1 (VCAM1), VCAM1 (gene 7412)
In words: BSK_hDFCGF_VCAM1: BioMAP Diversity Plus: hDFCGF Assay for Vascular cell adhesion molecule 1 (VCAM1) Biomarker Activity (AID 2283065).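 On AC50: VCAM-1 protein level quantified by ELISA after 24 h chemical exposure.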 The note with it: primary human foreskin fibroblasts; actives raise or lower the signal. An outline of the steps: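 Measured after 24 h chemical treatment of primary human skin fibroblasts, VCAM-1 was detected by ELISA and concentration-response analysed in both directions versus DMSO vehicle.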

Read-out in experiment [15]: Plasminogen activator inhibitor-1 (PAI1), SERPINE1 (gene 5054)
In words: BSK_hDFCGF_PAI1: BioMAP Diversity Plus: hDFCGF Assay for Plasminogen activator inhibitor-1 (PAI1) Biomarker Activity (AID 2283066). The note with it: primary human foreskin fibroblasts; actives raise or lower the signal. An outline of the steps: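 Fibroblasts from human foreskin were treated with test chemical. After 24 h, PAI-1 was measured by ELISA. Activity was fitted in both directions relative to DMSO.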

Read-out in experiment [16]: Intercellular Adhesion Molecule 1 (ICAM1), ICAM1 (gene 3383)
In words: BSK_KF3CT_ICAM1: BioMAP Diversity Plus: KF3CT Assay for Intercellular Adhesion Molecule 1 (ICAM1) Biomarker Activity (AID 2283067). The note with it: primary human keratinocytes with fibroblasts; actives raise or lower the signal. An outline of the steps:
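Bidirectional curve fitting against a DMSO baseline was applied to ICAM-1 ELISA signal from primary human skin co-cultures harvested 24 h after treatment, with SRB staining of parallel wells for overt cytotoxicity.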

Read-out in experiment [17]: Interferon-gamma inducible Protein 10 (IP10), CXCL10 (gene 3627)
In words: BSK_KF3CT_IP10: BioMAP Diversity Plus: KF3CT Assay for Interferon-gamma inducible Protein 10 (IP10) Biomarker Activity (AID 2283068). The note with it: primary human keratinocytes with fibroblasts; actives raise or lower the signal. An outline of the steps:
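ELISA read-out of IP-10 after 24 h chemical dosing of human skin primary co-culture (keratinocytes, foreskin fibroblasts). Gain or loss of signal relative to DMSO, bidirectional curve fit.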

The nature of experiment [18]: BSK_KF3CT_SRB: Viability Assessment in the BioMAP Diversity Plus: KF3CT Assay (AID 2283069).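 Further: total protein by sulforhodamine B staining as a cytotoxicity measure; fitted for both signal gain and loss against DMSO baseline.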 The conditions noted are these: primary human keratinocytes with fibroblasts. In short, it runs like this: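 SRB read-out at 560 nm (0.1% stain, TCA-fixed cells) gauges overt cytotoxicity in a human skin keratinocyte–fibroblast co-culture 24 h post-dosing. Signal change was fitted bidirectionally relative to DMSO control.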

Read-out in experiment [19]: Interleukin-1 alpha (IL1a), IL1A (gene 3552)
In words: BSK_KF3CT_IL1a: BioMAP Diversity Plus: KF3CT Assay for Interleukin-1 alpha (IL1a) Biomarker Activity (AID 2283070). The note with it: primary human keratinocytes with fibroblasts; actives raise or lower the signal. In short, it runs like this: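 Primary skin co-culture (keratinocytes, foreskin fibroblasts), 24 h exposure; ELISA for IL-1a; bidirectional curve fit vs DMSO.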

Read-out in experiment [20]: TIMP metallopeptidase inhibitor 2 (TIMP2), TIMP2 (gene 7077)
In words: BSK_KF3CT_TIMP2: BioMAP Diversity Plus: KF3CT Assay for TIMP metallopeptidase inhibitor 2 (TIMP2) Biomarker Activity (AID 2283071). The conditions noted are these: primary human keratinocytes with fibroblasts; actives raise or lower the signal. An outline of the steps:
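Chemicals were dosed onto human skin primary co-cultures of keratinocytes and foreskin fibroblasts, and TIMP-2 was measured by ELISA after 24 hours. Activity in either direction was fitted relative to DMSO.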

Regarding `O=P(O)(O)CCCl`, the result in experiment [1], in experiment [2], in experiment [3], in [4], in [5] and in experiment [6] was inactive. For the same molecule, the outcome in [7], in experiment [8], in [9], in [10], in experiment [11] and in [12] was inactive. The result in [13], in experiment [14], in [15], in experiment [16], in experiment [17] and in [18] was inactive. Further, the result in [19] and in experiment [20] was inactive.
On to `CC(C)N1C(=O)c2ccccc2NS1(=O)=O`, for which the result in [1], in [3], in experiment [4], in experiment [6], in [7] and in experiment [8] was inactive. Besides, the outcome in experiment [9], in experiment [10], in [12], in [13], in experiment [14] and in experiment [15] was inactive. The outcome in experiment [16], in experiment [17], in experiment [18], in experiment [19] and in [20] was inactive. The half-maximal activity concentration (AC50) in experiment [2] is 13.4 µM (active); in experiment [5] it was 0.144 µM (active); in experiment [11] it was 3.97 µM (active).
Consider `CCCCOCN(C(=O)CCl)c1c(CC)cccc1CC`, for which the outcome in experiment [1] was inactive. Besides, the AC50 was 24.6 µM (active) in experiment [2]; 29.3 µM (active) in experiment [3]; 24.2 µM (active) in experiment [4]; 12.2 µM (active) in experiment [5]; 33.3 µM (active) in experiment [6]; 31.4 µM (active) in experiment [7]. For the same molecule, the AC50 in experiment [8] was 15.2 µM (active); in experiment [9] it was 16.5 µM (active); in experiment [10], 31.1 µM (active); in experiment [11], 13.7 µM (active); in experiment [12], 33.3 µM (active); in experiment [13], 34.8 µM (active). Besides, the AC50 in experiment [14] is 16.9 µM (active); in experiment [15], 20 µM (active); in experiment [16] it was 35.2 µM (active); in experiment [17] it was 26.4 µM (active); in experiment [18], 35.6 µM (active); in experiment [19], 35.3 µM (active). Moreover, in experiment [20], the AC50 is 31.6 µM (active).
For the molecule `CC1(C)CON(Cc2ccccc2Cl)C1=O`, the outcome in experiment [1], in experiment [2], in [3], in [4], in [5] and in [6] was inactive. Further, the result in experiment [7], in [8], in experiment [9], in [10], in [12] and in experiment [14] was inactive. The result in experiment [15], in experiment [16], in experiment [17], in [18], in [19] and in experiment [20] was inactive. Besides, the AC50 in experiment [13] is 20 µM (active).
`COCC(C)N(C(=O)CCl)c1c(C)csc1C` (stereo not given): the result in [1], in experiment [2], in experiment [3], in [4], in [5] and in experiment [6] was inactive. Further, the result in [8], in experiment [9], in experiment [10], in experiment [11], in [12] and in experiment [13] was inactive. Moreover, the result in experiment [14], in experiment [15], in experiment [16], in [17], in [18] and in experiment [19] was inactive. Besides, the outcome in experiment [20] was inactive. In addition, the results for the AC50 in experiment [8] and in experiment [15] were 14.3 µM (active) and 20 µM (active), respectively.
As for `CCCCC(O)(Cn1cncn1)c1ccc(Cl)cc1Cl` (stereo not given), the result in [1], in experiment [3], in [4], in experiment [6], in experiment [7] and in experiment [9] was inactive. Moreover, the result in experiment [10], in [11], in [12], in experiment [14], in experiment [16] and in experiment [17] was inactive. In addition, the outcome in experiment [18], in [19] and in experiment [20] was inactive. The AC50 in [2] is 32.9 µM (active); in experiment [5], 29.9 µM (active); in [8], 22.9 µM (active); in experiment [13], 12.7 µM (active); in experiment [15] it was 21.2 µM (active).

Broadly, the AC50 is the midpoint of the concentration-response curve, whichever way the signal moves.
